Here are results for 18 compounds from PubChem BioAssay AID434959 (Broad Institute, 2010).

Screen size: about 30,000 compounds; about 110 (0.37%) were called active. The list comes from a sample in which actives are over-represented; it also holds similar structures and randomly drawn compounds. A number with no mark means an inactive call.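 Rule for the calls: active = delta delta Cp rounded down to an integer at or above 3, about 3 SD of DMSO wells; inactive = the rest.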

A short description of this assay: inhibitors of YB-1 gene expression, primary screen, cell-based, fluorescence (AID 434959).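 Note: higher means less YB-1 transcript or more CDIP transcript relative to DMSO.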 To be noted: U2OS, qRT-PCR YB-1 vs CDIP delta delta Cp, 16 h; active compounds read high; zero = DMSO, each unit about twofold.
For the compound `C[C@@H]1CN([C@H](C)CO)C(=O)c2cc(NC(=O)Nc3ccc4c(c3)OCO4)ccc2O[C@H]1CN(C)Cc1ccc(-c2ccccc2)cc1`, the delta Cp (YB-1 minus CDIP) was 0.369. Then `COC(=O)C1=C(N)Oc2cc(C)oc(=O)c2C1c1cccnc1` (stereo not drawn), with -0.311; and `O=C(O)CCCCCC(=O)N/N=C/c1ccco1`, with 0.15. Then `Cc1ccc(S(=O)(=O)N(C)C[C@@H]2OCCCC[C@@H](C)Oc3ccc(NS(=O)(=O)c4ccccc4)cc3C(=O)N([C@H](C)CO)C[C@@H]2C)cc1`, with -0.0955. Then `COc1ccc(NC(=O)N(C)C[C@@H]2Oc3c(NC(=O)c4ccc(-c5nccs5)cc4)cccc3C(=O)N([C@H](C)CO)C[C@@H]2C)cc1`, with -0.282; and `COc1cc([C@H](Cc2ccccc2)NC(C)=O)oc(=O)c1`, with 7.24 (active); and `C[C@H]1CN([C@@H](C)CO)C(=O)Cc2cc(N(C)C)ccc2O[C@@H]1CN(C)Cc1ccc(-c2ccccc2)cc1`, with 0.0659. Turning to `C[C@@H]1CN([C@H](C)CO)C(=O)c2cc(NC(=O)CCCN(C)C)ccc2O[C@H]1CN(C)S(=O)(=O)c1ccc(Cl)cc1`, the delta Cp (YB-1 minus CDIP) was -0.394. In the case of `C[C@@H]1CN([C@H](C)CO)C(=O)CCCn2cc(nn2)CO[C@@H]1CN(C)Cc1ccccc1C(=O)O`, the delta Cp (YB-1 minus CDIP) was -0.246. On to `COc1ccc(C#Cc2ccc3c(c2)[C@]2(C(=O)N3)[C@H](c3ccccc3OCCO)N3[C@H](c4ccccc4)[C@H](c4ccccc4)OC(=O)[C@H]3[C@@H]2C(=O)N2CCCCCCC2)cc1`, for which the delta Cp (YB-1 minus CDIP) was 0.00142. `C[C@@H]1CN([C@H](C)CO)C(=O)c2cc(NC(=O)Cc3ccccc3)ccc2O[C@@H]1CN(C)CC1CCCCC1`: the delta Cp (YB-1 minus CDIP) was -0.0442.

For the compound `Cc1noc(C)c1NC(=O)Nc1ccc2c(c1)C(=O)N([C@@H](C)CO)C[C@@H](C)[C@H](CN(C)C(=O)NC(C)C)O2`, the delta Cp (YB-1 minus CDIP) is -0.101.

Regarding `CC(C)(C)C(=O)CSc1nc2ccccc2c(=O)n1CC1CC1`, the delta Cp (YB-1 minus CDIP) was -0.316. For `C[C@H]1CN([C@@H](C)CO)C(=O)c2cc(NS(=O)(=O)c3cccs3)ccc2O[C@@H]1CN(C)C(=O)Nc1cccc2ccccc12`, the delta Cp (YB-1 minus CDIP) is -0.308. As for `C[C@H](CO)N1C[C@H](C)[C@H](CN(C)S(=O)(=O)c2cccc(F)c2)OCc2cnnn2CCCC1=O`, the delta Cp (YB-1 minus CDIP) was 0.303.

In the case of `CC1(C)CC(=O)c2ccc(O)cc2O1`, the delta Cp (YB-1 minus CDIP) was 1.96. For the compound `COc1ccc(CN(C)C[C@@H]2Oc3c(NC(=O)C4CC4)cccc3C(=O)N([C@@H](C)CO)C[C@H]2C)cc1`, the delta Cp (YB-1 minus CDIP) was -0.213. Consider `COC(=O)C1=C(C)NC2=C(C(=O)CC(C)(C)C2)C1c1ccncc1` (stereo not drawn), for which the delta Cp (YB-1 minus CDIP) was -0.233.
